Results: paper PMC12136788
Residue numbers refer to the chain shown, from its start. In all, about 24,000 sequences were measured (“enrichment r”: median about 0.99, highest 2% from about 3.7 on). This excerpt belongs to a sample that is enriched for the highest values.

T1: UNK ZnF1-3 (human, UniProt Q9C0B0 31-174)
T1 sequence: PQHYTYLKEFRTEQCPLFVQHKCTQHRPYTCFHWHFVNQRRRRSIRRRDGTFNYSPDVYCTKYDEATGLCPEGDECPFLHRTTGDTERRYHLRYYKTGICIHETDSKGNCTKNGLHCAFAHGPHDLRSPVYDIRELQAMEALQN

B1: 55555555_55559808_3342_CDS_ENSG00000115355_ENST00000336838|human|control|control (ssRNA)
RNA: GGGAGUUCUACAGUCCGACGAUCCAAAAGUUUAUACCUGUCAUCAGUACUUUGUUCAUCAUGUAAGAGUCGCUCCUUAUUUAACCCUAUCUUCUCAAGCUCAUGAGUUAAUUUUUCGAGAUCAUUGUUCAUCUGUUGGGUCUUCAACAGAGGAUUGAGCAUCA
B2: chr8:72542918:72542919:-_ENSMUSG00000031858_ENSMUST00000050561|mus_mus|FALSE|FALSE (ssRNA)
RNA: GGGAGUUCUACAGUCCGACGAUCAGCUAUCAAGCCAAGAGGAGCUGAGCUGGUCCCAUAACUGUCCUCCAUGGGAAAGCUAAAUAGCUGCCAGGAAGGAACCCUCUCAUUCAGGUCCAAUGGGACUUCUGCCUGAUGCUUAGGCAACAGAGGAUUGAGCAUCA
B3: chr7:141441981:141441982:+_ENSG00000106028_ENST00000265304|hu_mus|hu_hu_hu_mus_False|8_88 (ssRNA)
RNA: GGGAGUUCUACAGUCCGACGAUCCUCAUGUCUUACAAACUGACGAAGUACCUGUAACACAGGUCUUCGAAACAUGGCUUCUGUUUUUCUUACAACCUAAUCUUUAGGCUUUUCCUAAAGGAAAGAAUAACCCGAGCAAAAUGACAACAGAGGAUUGAGCAUCA
B4: chr5:159492046:159492047:+_ENSG00000113312_ENST00000231238|hu_hu|FALSE|FALSE (ssRNA)
RNA: GGGAGUUCUACAGUCCGACGAUCAGUCAGCUUGUAAAGCUUUUGUUAUCUUUGUUAUCUGUUAUUAUUUGGAUUUUGAACGAAAUUGAUGGAGUACGAGCCGGUAGAGGAAUCCUGUUUGAUCUGGAAAUUUUCCGUGGAGAGCAACAGAGGAUUGAGCAUCA
B5: chr7:54825262:54825263:-_ENSG00000132432_ENST00000352861|hu_hu|hu_hu_hu_mus_False|58_58 (ssRNA)
RNA: GGGAGUUCUACAGUCCGACGAUCCUGCCGGCUGGGCUCCACAAACUGCAUUACCUGAUCCAUGUUUGUUGGAUGGCACACCUAAAACGUAGAGACACGUAGCUCAGGAGAGAACCGAGCCCAACGGAACCGGAAGCUGGCAACCAACAGAGGAUUGAGCAUCA
B6: chr2:148701057:148701058:-_ENSG00000115947_ENST00000542387|hu_hu|FALSE|FALSE (ssRNA)
RNA: GGGAGUUCUACAGUCCGACGAUCUGACCGCAGGUUUUUGCUGAUAUUGAAAUGCUUCUGUAGUACUUCUUGCACACUUCUAUCUUCUGAGAGAUACUGAACAUUUUCAUUCCACUUCUCAGCAAAAACCUUGUCUGGAAACUCCAACAGAGGAUUGAGCAUCA
B7: chr15:59961163:59961164:-_ENSG00000140299_ENST00000607373|hu_mus|FALSE|FALSE (ssRNA)
RNA: GGGAGUUCUACAGUCCGACGAUCGCCGACAUACUCCAUGGGAACAAGCUCUGCCAGCUCGGCCAAGUUAAAGACGUAUCUGAUCUUCUGACUGAACUUUGAACUGAUAAAUGGUCGUGUAACAGCCAGAAGUGUUCGGAUAAACAACAGAGGAUUGAGCAUCA
B8: 6624775_6624895_1421_CDS_ENSMUSG00000041272_ENSMUST00000039987|mouse|control|control (ssRNA)
RNA: GGGAGUUCUACAGUCCGACGAUCGCUCGGAUGCAUGGCGGUGAGCUGAGGAGUCAUUCCUGGUUGUUGGUGAUAGUGAGAACUUAGGUACAGAGCUGAGUGGGCCUGGCUGGGCCCAUGGAAUACUGACGGCUUUGAGUUGACCAACAGAGGAUUGAGCAUCA
B9: chrX:35795285:35795286:-_ENSMUSG00000016534_ENSMUST00000061755|mus_mus|FALSE|FALSE (ssRNA)
RNA: GGGAGUUCUACAGUCCGACGAUCGAAAUUCAUCUCCCAUUCUGCAUAAAGGCAAGUACCCUUUGAAUCUGUCAAAUUAACUAUCAAUGCAUUGGACUGAACGGCUCCUAGGAACAGAAAGAUCAGGAUGAGCUUUGCGCCUUUCAACAGAGGAUUGAGCAUCA
B10: 74470573_74471800_972_CDS_ENSMUSG00000021577_ENSMUST00000022062|mouse|control|control (ssRNA)
RNA: GGGAGUUCUACAGUCCGACGAUCGUUGAUGAGAAUCCCCCCCUCUCCACGACACCCUUCUGUGAUGAGGCAGCCAGCACCGUAUAUACCUGUGGGGUGGAACUGAACAAAUUCUAAGUCCUGGCAAGGCAAACCAGCCCUAGUCAACAGAGGAUUGAGCAUCA
B11: chr3:160150142:160150143:+_ENSG00000113810_ENST00000344722|hu_hu|motif|central (ssRNA)
RNA: GGGAGUUCUACAGUCCGACGAUCAAAACCUGCCAUAAAUUCAUUAAGCCUUUGUUUCCGAAGAUCUUCAUAUGCCUGUCGGAAACUGUCUCUUUCAUAAGUAAUUUUGUCCAAUUCUGCUACCCGUUGCAAAUACAAUUCUUCCAACAGAGGAUUGAGCAUCA
B12: chr1:150192741:150192742:-_ENSG00000143401_ENST00000314136|hu_hu|FALSE|FALSE (ssRNA)
RNA: GGGAGUUCUACAGUCCGACGAUCUUAAUUAUGGGCUAAAAAUGACUAAUACAGUAAGCUUGAAUUUAAAAAAUUAAGUCUAAAUAAAUUGCUAGGGAAUUCCACAAUGGGAGUCAAUGAAAAUUUUUCUCUACAUACAAUAUGCAACAGAGGAUUGAGCAUCA
B13: chr1:109605286:109605287:-_ENSG00000197780_ENST00000461096|hu_mus|hu_hu_hu_mus_True|18_38 (ssRNA)
RNA: GGGAGUUCUACAGUCCGACGAUCAAGUUUCAGAGUAACAUUCAGUAACCUCUUUAAAUGCAAUUAUCCUUAUUAUAAGCUAAGCAGAAUAAUAAUUUAAUACAUAGAGUGAACUACCACAAAACCUUGAACCGCGAAAAUGGUCAACAGAGGAUUGAGCAUCA
B14: chr1:150192741:150192742:-_ENSG00000143401_ENST00000314136|hu_hu|motif|central (ssRNA)
RNA: B12 RNA with U80G, A81G
B15: chr1:109605286:109605287:-_ENSG00000197780_ENST00000461096|hu_mus|hu_hu_hu_mus_True|18_98 (ssRNA)
RNA: GGGAGUUCUACAGUCCGACGAUCAAGUUUCAGAGUAUUCAGUGAUCACCUCUUUAAAUGCAAUUAUCCUUAUUAUAAGCUAAGCAGAAUAAUAAUUUAAUACCGUAAGUGAACUACCACAAAACCUUGAACCGCGAAAAUGGUCAACAGAGGAUUGAGCAUCA
B16: chr16:57198444:57198445:-_ENSMUSG00000022749_ENSMUST00000023431|mus_mus|motif|central (ssRNA)
RNA: GGGAGUUCUACAGUCCGACGAUCCCUAAAAGAAGCUGGCGUCUUACUACAGUAAUACUGAGCCAAAGAGAACAGGUCUUCGGUGUCUUCCAGAUUCAGGCUGGCCGGGGUACUUUCCAAAAAGCGGAUAACUUCUUCUUUGCUCAACAGAGGAUUGAGCAUCA
B17: chr22:36164377:36164378:-_ENSG00000100320_ENST00000405409|hu_hu|motif|central (ssRNA)
RNA: GGGAGUUCUACAGUCCGACGAUCACGGCCCUCUACCACGGUGCCGUGUAAUUUCUCCCUGGCCCUGUCUGCAUCAGCACGGUUCUCGAAAGUUACGAACCCGAAUCCCUUAGAGCCACGUUCAUUAAAGAUUAUUUCUACAUCCAACAGAGGAUUGAGCAUCA
B18: chr6:86333760:86333761:-_ENSG00000135316_ENST00000355238|hu_mus|hu_hu_hu_mus_True|98_108 (ssRNA)
RNA: GGGAGUUCUACAGUCCGACGAUCUUCUUCAAGAAUCUGUUCCUUGGUUUUACUCUUAGGAAUCGAGCCCACAAAAAGCCUAUUGUUGGCAACUGAGAUGCAGACACCAAUGUGCUUCCCGGAACGAAUUUCAUGAUUAUUAUACAACAGAGGAUUGAGCAUCA
B19: chr12:493273:493274:-_ENSG00000073614_ENST00000399788|hu_mus|hu_hu_hu_mus_False|58_108 (ssRNA)
RNA: GGGAGUUCUACAGUCCGACGAUCUUUUCUCUCUACCACAGGGAUCUUCAAUGUAGAUCCUUGAAGUUCCCAAAAUUUUGCUAGUUGAUCCAAGAAGUCCAAUCUUACUCUAGUCAUUGCCUCAAGUUCAUUCAGGCGCUGGACCAACAGAGGAUUGAGCAUCA
B20: chr2:117093540:117093541:+_ENSMUSG00000027349_ENSMUST00000028825|mus_hu|motif|central (ssRNA)
RNA: GGGAGUUCUACAGUCCGACGAUCCAUUGUAAUCGUUGUCUUGGGUGACAAAGCAUAACGCUUAGGCUGAUAAAUUCUUGCGGUAUCAUCUGUUUUUACCUUUGCUCUAUCAGACCAUCCAAAGGACUGUACAGUCACAUCUAACAACAGAGGAUUGAGCAUCA
B21: chr16:45382771:45382772:-_ENSMUSG00000022661_ENSMUST00000163230|mus_mus|mus_mus_mus_hu_True|28_58 (ssRNA)
RNA: GGGAGUUCUACAGUCCGACGAUCCUGGGUCAUGUUAUAAGACAAAUGGACAGGGAGGGCAUGCUUCUCAAAAAAUGUGAACUACUCUCUAAGACUAACAAUAUUUACUAAGUGCUAAAAAUAAGUUAAAUGAAUAAGUUAAGACAACAGAGGAUUGAGCAUCA
B22: chr16:45382771:45382772:-_ENSMUSG00000022661_ENSMUST00000163230|mus_mus|mus_mus_mus_hu_True|28_28 (ssRNA)
RNA: B21 RNA with A80G, C84U, C86G
B23: chr16:45382771:45382772:-_ENSMUSG00000022661_ENSMUST00000163230|mus_mus|mus_mus_mus_hu_True|28_98 (ssRNA)
RNA: B21 RNA with A38G, A39G, A41C, A43C, A80G, C84U, C86G
B24: chr16:45382771:45382772:-_ENSMUSG00000022661_ENSMUST00000163230|mus_mus|mus_mus_mus_hu_True|1_28 (ssRNA)
RNA: B21 RNA with A80G, C84U, C86G, G137A, U138C, U139A, A140U, A141U, G142A, A143C
B25: chr16:45382771:45382772:-_ENSMUSG00000022661_ENSMUST00000163230|mus_mus|mus_mus_mus_hu_True|8_28 (ssRNA)
RNA: GGGAGUUCUACAGUCCGACGAUCCUGGGUCAUGUUAUAAGACAAAUGGACAGGGAGGGCAUGCUUCUCAAAAAAUGUGAGCUAUUGUCUAAGACUAACAAUAUUUACUAAGUGCUAAAAAUAAGUUUUAAAUGGACGUUAAGACAACAGAGGAUUGAGCAUCA

The binders below were run against T1, UNK ZnF1-3 (assay: nsRBNS (natural sequence RNA bind-n-seq); RBNS binding buffer (assumed for nsRBNS): 25 mM Tris pH 7.5, 150 mM KCl, 3 mM MgCl2, 0.01% Triton X-100, 500 ug/ml BSA, 20 U/ml SUPERase-In, 4 C; UNK is unkempt and MSI1 is Musashi-1; names of the RNAs are library labels; protein concentration not given here; high values mean tight binding).
Work on B1 yielded a binding signal of 0.637 enrichment R.
B2 was tested, and the binding signal was 1.1 enrichment R.
With B3 the binding signal was 0.719 enrichment R.
For B4, the binding signal was 3.66 enrichment R.
For B5, the binding signal was 1.08 enrichment R.
In the case of B6, the binding signal is reported as 0.287 enrichment R.
Work on B7 yielded a binding signal of 0.638 enrichment R.
In the case of B8, the binding signal is reported as 1.32 enrichment R.
In the case of B9, the binding signal is reported as 1.22 enrichment R.
B10 showed a binding signal of 1.28 enrichment R.
For B11, the binding signal was 1.2 enrichment R.
With B12 the binding signal was 4.88 enrichment R.
For B13, the binding signal was 0.848 enrichment R.
B14 was tested, and the binding signal was 6.83 enrichment R.
B15 gave a binding signal of 0.885 enrichment R.
In the case of B16, the binding signal is reported as 1.25 enrichment R.
Work on B17 yielded a binding signal of 0.844 enrichment R.
B18 gave a binding signal of 1.34 enrichment R.
B19 gave a binding signal of 0.801 enrichment R.
With B20 the binding signal was 0.494 enrichment R.
Work on B21 yielded a binding signal of 3.92 enrichment R.
B22 gave a binding signal of 11.4 enrichment R.
B23 gave a binding signal of 8.35 enrichment R.
B24 gave a binding signal of 3.32 enrichment R.
Work on B25 yielded a binding signal of 5.08 enrichment R.
